Results on 35 compounds are retold here after PubChem BioAssay (EPA / NIEHS).

Active and inactive are the calls of the source. The calls were made as follows: active = hit-call score of the fitted dose curve at least 0.9, where 1 is the maximum; inactive = score below 0.9.

The first assay in a line: ATG_AP_2_CIS: Attagene CIS-FACTORIAL HepG2 Assay for human Activator Protein 2 (AP-2) (AID 2282932). To be noted: HepG2 AP-2 cis-reporter, Attagene transcription factor profiling; actives raise or lower the signal. Summed up:
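Multiplexed mRNA reporter assay in HepG2: cis-regulated units report endogenous factor activity after 24 h treatment. Fluorescence from capillary electrophoresis of RT-PCR products gives the signal, with DMSO as baseline.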
For `CNC(=S)NC`, the outcome was inactive.
As for `CCCCC(CC)COP(=O)(O)OCC(CC)CCCC` (centres undefined), the compound was classed as inactive.
Take `C=C(C)C(=O)OCC(F)(F)C(F)(F)C(F)(F)F`: the outcome was inactive.
With `COC(=O)C1CCC(C(=O)OC)CC1` (centres undefined), the result was inactive.
As to `C=CC/C=C/C/C=C/C/C=C/C`, the compound was called inactive.
Regarding `O=C(O)C(F)(F)C(F)(F)C(F)(F)C(F)(F)C(F)(F)C(F)(F)C(F)(F)C(F)(F)C(F)(F)C(F)(F)C(F)(F)C(F)(F)C(F)(F)F`, the outcome was inactive.
For the compound `C=CC(=O)OCC(F)(F)C(F)(F)C(F)(F)C(F)(F)C(F)(F)C(F)(F)C(F)(F)F`, the outcome was inactive.
For the compound `N=C(N)C(F)(F)C(F)(F)C(F)(F)C(F)(F)C(F)(F)C(F)(F)C(F)(F)F`, the result was inactive.
In the case of `Nc1ccc(S(=O)(=O)Nc2nccs2)cc1`, the compound was called inactive.
`O=C(C=Cc1ccccc1)OCC=Cc1ccccc1`: the outcome was inactive.
On to `FC(F)(F)C(F)(F)C(F)(F)C(F)(F)C(F)(F)CCI`, for which the result was inactive.
Same read-out and setting: in the case of `Nc1ccc(Oc2cccc(Oc3ccc(N)cc3)c2)cc1` it was “inactive”; in that of `FC1CC(F)(F)C(F)(F)C1(F)F` (centres undefined), “inactive”.
As to `CCCCCCCOC(=O)c1ccccc1C(=O)OCCCCCCC`, the call was inactive.

A further assay can be described thus: ATG_BRE_CIS: Attagene CIS-FACTORIAL HepG2 Assay for human Bone Morphogenetic Protein (BMP) Response Element (BRE) (AID 2282933). To be noted: HepG2 BMP response element reporter, Attagene transcription factor profiling; actives raise or lower the signal. Summed up:
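Read-out: reporter mRNA induction quantified by RT-PCR and capillary electrophoresis after 24 h chemical exposure of transfected HepG2 cells. Endogenous factor activity on the BMP response element; gain or loss fitted against DMSO baseline.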
Regarding `Nc1cc(Cl)c(N)c(Cl)c1`, the call was inactive.
As for `O=C(CC(=O)C(F)(F)C(F)(F)F)C(F)(F)F`, the compound was called inactive.
For `FC(F)(F)C(F)(F)CNCC(F)(F)C(F)(F)F`, the compound was classed as inactive.
With `CCc1c(Br)c(Br)c(Br)c(Br)c1Br`, the call was inactive.
For `C=C(C)C(=O)OCCC(F)(F)C(F)(F)C(F)(F)C(F)(F)C(F)(C(F)(F)F)C(F)(F)F`, the compound was called inactive.
On to `C=CC(=O)OCC(F)(F)C(F)(F)C(F)(F)C(F)(F)COC(=O)C=C`, for which the outcome was inactive.
As for `CCc1ccc(C(c2ccc(CC)cc2)C(Cl)Cl)cc1`, the compound was called inactive.
On to `CO[Si](OC)(c1ccccc1)c1ccccc1`, for which the result was inactive.
Consider `Cc1cc(C)cc(O)c1`, for which the compound was classed as inactive.
The same measure, in the same setting: then `CCCCCCOC(=O)c1ccccc1O`, with “inactive”; and `O=C(O)C(F)(F)C(F)(F)C(F)(F)C(F)(F)C(F)(F)C(F)(F)C(F)(F)C(F)(F)C(F)(F)C(F)(F)C(F)(F)C(F)(F)F`, with “inactive”.
Consider `CCCCCCS`, for which the compound was called inactive.
In the case of `CCCCOc1ccc(N)cc1`, the call was inactive.
Consider `c1ccc(-c2ccccc2-c2ccccc2)cc1`, for which the outcome was inactive.
With `FC(F)(F)C(F)(F)C(F)(F)C(F)(F)C(F)(F)C(F)(F)C(F)(F)C(F)(F)CCS`, the result was inactive.
Turning to `CCCCNc1ccccc1`, the call was inactive.
Still for that read-out and setting: then `OCC(F)(F)C(F)(F)C(F)(F)C(F)(F)C(F)(F)C(F)(F)F`, with “inactive”; and `O=C(O)C(F)(F)C(F)(F)C(F)(F)C(F)(F)F`, with “inactive”.
Turning to `Cc1ccc(S(=O)(=O)OCC(F)(F)C(F)(F)C(F)(F)C(F)(F)C(F)(F)C(F)F)cc1`, the outcome was inactive.
Regarding `CCCCCCOC(=O)c1ccccc1`, the result was inactive.
For the compound `CCN(Cc1cccc(S(=O)(=O)O)c1)c1ccc(C(=C2C=CC(=[N+](CC)Cc3cccc(S(=O)(=O)O)c3)C=C2)c2ccc(O)cc2S(=O)(=O)[O-])cc1`, the compound was called inactive.
For `CNC(=S)NC`, the result was inactive.
On the same count and under the same terms, in the case of `CCCCC(CC)COP(=O)(O)OCC(CC)CCCC` (centres undefined) it was “inactive”; in that of `C=C(C)C(=O)OCC(F)(F)C(F)(F)C(F)(F)F`, “inactive”; in that of `COC(=O)C1CCC(C(=O)OC)CC1` (centres undefined), “inactive”.
For `C=CC/C=C/C/C=C/C/C=C/C`, the compound was called inactive.
With `O=C(O)C(F)(F)C(F)(F)C(F)(F)C(F)(F)C(F)(F)C(F)(F)C(F)(F)C(F)(F)C(F)(F)C(F)(F)C(F)(F)C(F)(F)C(F)(F)F`, the call was inactive.
For `C=CC(=O)OCC(F)(F)C(F)(F)C(F)(F)C(F)(F)C(F)(F)C(F)(F)C(F)(F)F`, the compound was called inactive.
With `N=C(N)C(F)(F)C(F)(F)C(F)(F)C(F)(F)C(F)(F)C(F)(F)C(F)(F)F`, the call was inactive.
For `Nc1ccc(S(=O)(=O)Nc2nccs2)cc1`, the result was inactive.
In the case of `O=C(C=Cc1ccccc1)OCC=Cc1ccccc1`, the result was inactive.
The same measure, in the same setting: then `FC(F)(F)C(F)(F)C(F)(F)C(F)(F)C(F)(F)CCI`, with “inactive”; and `Nc1ccc(Oc2cccc(Oc3ccc(N)cc3)c2)cc1`, with “inactive”.
On the same count and under the same terms, in the case of `FC1CC(F)(F)C(F)(F)C1(F)F` (centres undefined) it was “inactive”.
On to `CCCCCCCOC(=O)c1ccccc1C(=O)OCCCCCCC`, for which the call was inactive.
